# Legend:
# Test in all cases: SPOT peptide array binding signal intensity (averaged, normalized) (arbitrary units (background-subtracted, floor 0; scale differs between SH3 domains)); higher = stronger binding of the SH3 domain to the peptide
# AgAbp1 = biological target: AgAbp1
# In short: (§1)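 To measure binding, SH3 domains from four yeast species were fused to GST, expressed in E. coli BL21(DE3) and purified on glutathione Sepharose. Each domain was incubated at 10 μg/ml overnight at 4°C on cellulose membranes with synthetic 15-mer peptides whose cysteines were replaced by serines. Anti-GST antibody, an HRP anti-mouse secondary and luminol were used for detection, and images were quantified with Genespotter. Reported binding signal is normalized, background-subtracted spot intensity averaged over replicates, in arbitrary units that differ between domains.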
# AgBbc1 = biological target: AgBbc1
# In short: as §1
# AgBem1-D1 = biological target: AgBem1-D1
# In short: as §1
# AgBzz1-D1 = biological target: AgBzz1-D1
# In short: as §1
# AgBzz1-D2 = biological target: AgBzz1-D2
# In short: as §1
# AgCyk3 = biological target: AgCyk3
# In short: as §1
# AgFus1 = biological target: AgFus1
# In short: as §1
# AgHof1 = biological target: AgHof1
# In short: as §1
# AgHse1 = biological target: AgHse1
# In short: as §1
# AgLsb1 = biological target: AgLsb1
# In short: as §1
# AgLsb4 = biological target: AgLsb4
# In short: as §1
# AgMyo5 = biological target: AgMyo5
# In short: as §1
# AgNbp2 = biological target: AgNbp2
# In short: as §1
# AgRvs167 = biological target: AgRvs167
# In short: as §1
# AgSho1 = biological target: AgSho1
# In short: as §1
# AgSla1-D1-D2 = biological target: AgSla1-D1-D2
# In short: as §1
# AgSla1-D3 = biological target: AgSla1-D3
# In short: as §1
# CaAbp1-D1 = biological target: CaAbp1-D1
# In short: as §1
# CaAbp1-D2 = biological target: CaAbp1-D2
# In short: as §1
# CaBbc1 = biological target: CaBbc1
# In short: as §1
# CaBem1-D1 = biological target: CaBem1-D1
# In short: as §1
# CaBzz1-D1 = biological target: CaBzz1-D1
# In short: as §1
# CaBzz1-D2 = biological target: CaBzz1-D2
# In short: as §1
# CaCyk3 = biological target: CaCyk3
# In short: as §1
# CaFus1 = biological target: CaFus1
# In short: as §1
# CaHof1 = biological target: CaHof1
# In short: as §1
# CaHse1 = biological target: CaHse1
# In short: as §1
# CaLsb1 = biological target: CaLsb1
# In short: as §1
# CaLsb4 = biological target: CaLsb4
# In short: as §1
# CaMyo5 = biological target: CaMyo5
# In short: as §1
# CaNbp2 = biological target: CaNbp2
# In short: as §1
# CaRvs167 = biological target: CaRvs167
# In short: as §1
# CaRvs167-3 = biological target: CaRvs167-3
# In short: as §1
# CaSho1 = biological target: CaSho1
# In short: as §1
# CaSla1-D1-D2 = biological target: CaSla1-D1-D2
# In short: as §1
# CaSla1-D3 = biological target: CaSla1-D3
# In short: as §1
# ScAbp1 = biological target: ScAbp1
# In short: as §1
# ScBbc1 = biological target: ScBbc1
# In short: as §1
# ScBem1-D1 = biological target: ScBem1-D1
# In short: as §1
# ScBzz1-D1 = biological target: ScBzz1-D1
# In short: as §1
# ScBzz1-D2 = biological target: ScBzz1-D2
# In short: as §1
# ScCyk3 = biological target: ScCyk3
# In short: as §1
# ScFus1 = biological target: ScFus1
# In short: as §1
# ScHof1 = biological target: ScHof1
# In short: as §1
# ScHse1 = biological target: ScHse1
# In short: as §1
# ScLsb1 = biological target: ScLsb1
# In short: as §1
# ScLsb2 = biological target: ScLsb2
# In short: as §1
# ScLsb3 = biological target: ScLsb3
# In short: as §1
# ScLsb4 = biological target: ScLsb4
# In short: as §1
# ScMyo3 = biological target: ScMyo3
# In short: as §1
# ScMyo5 = biological target: ScMyo5
# In short: as §1
# ScNbp2 = biological target: ScNbp2
# In short: as §1
# ScPex13 = biological target: ScPex13
# In short: as §1
# ScRvs167 = biological target: ScRvs167
# In short: as §1
# ScSho1 = biological target: ScSho1
# In short: as §1
# ScSla1-D1-D2 = biological target: ScSla1-D1-D2
# In short: as §1
# ScSla1-D3 = biological target: ScSla1-D3
# In short: as §1
# SpAbp1-D1 = biological target: SpAbp1-D1
# In short: as §1
# SpBbc1 = biological target: SpBbc1
# In short: as §1
# SpBzz1-D1 = biological target: SpBzz1-D1
# In short: as §1
# SpBzz1-D2 = biological target: SpBzz1-D2
# In short: as §1
# SpCyk3 = biological target: SpCyk3
# In short: as §1
# SpHof1 = biological target: SpHof1
# In short: as §1
# SpHof1-2 = biological target: SpHof1-2
# In short: as §1
# SpHof1-3 = biological target: SpHof1-3
# In short: as §1
# SpHse1 = biological target: SpHse1
# In short: as §1
# SpLsb1 = biological target: SpLsb1
# In short: as §1
# SpLsb4 = biological target: SpLsb4
# In short: as §1
# SpMyo1 = biological target: SpMyo1
# In short: as §1
# SpNbp2 = biological target: SpNbp2
# In short: as §1
# SpPex13 = biological target: SpPex13
# In short: as §1
# SpRvs167 = biological target: SpRvs167
# In short: as §1
# SpSla1-D1-D2 = biological target: SpSla1-D1-D2
# In short: as §1
# SpSla1-D3 = biological target: SpSla1-D3
# In short: as §1
binder,measurement,setting,value
RMVRRRPLRVQFSAR,SPOT peptide array binding signal intensity,AgAbp1,341
same,SPOT peptide array binding signal intensity,AgBbc1,152
same,SPOT peptide array binding signal intensity,AgBem1-D1,477
same,SPOT peptide array binding signal intensity,AgBzz1-D1,102
same,SPOT peptide array binding signal intensity,AgBzz1-D2,93.5
same,SPOT peptide array binding signal intensity,AgCyk3,3
same,SPOT peptide array binding signal intensity,AgFus1,2500
same,SPOT peptide array binding signal intensity,AgHof1,44.8
same,SPOT peptide array binding signal intensity,AgHse1,1410
same,SPOT peptide array binding signal intensity,AgLsb1,16.5
same,SPOT peptide array binding signal intensity,AgLsb4,606
same,SPOT peptide array binding signal intensity,AgMyo5,2.5
same,SPOT peptide array binding signal intensity,AgNbp2,1110
same,SPOT peptide array binding signal intensity,AgRvs167,10.8
same,SPOT peptide array binding signal intensity,AgSho1,634
same,SPOT peptide array binding signal intensity,AgSla1-D1-D2,284
same,SPOT peptide array binding signal intensity,AgSla1-D3,28.2
same,SPOT peptide array binding signal intensity,CaAbp1-D1,820
same,SPOT peptide array binding signal intensity,CaAbp1-D2,810
same,SPOT peptide array binding signal intensity,CaBbc1,247
same,SPOT peptide array binding signal intensity,CaBem1-D1,495
same,SPOT peptide array binding signal intensity,CaBzz1-D1,202
same,SPOT peptide array binding signal intensity,CaBzz1-D2,245
same,SPOT peptide array binding signal intensity,CaCyk3,104
same,SPOT peptide array binding signal intensity,CaFus1,3490
same,SPOT peptide array binding signal intensity,CaHof1,2.5
same,SPOT peptide array binding signal intensity,CaHse1,464
same,SPOT peptide array binding signal intensity,CaLsb1,12.5
same,SPOT peptide array binding signal intensity,CaLsb4,1050
same,SPOT peptide array binding signal intensity,CaMyo5,58
same,SPOT peptide array binding signal intensity,CaNbp2,1470
same,SPOT peptide array binding signal intensity,CaRvs167,190
same,SPOT peptide array binding signal intensity,CaRvs167-3,216
same,SPOT peptide array binding signal intensity,CaSho1,1620
same,SPOT peptide array binding signal intensity,CaSla1-D1-D2,590
same,SPOT peptide array binding signal intensity,CaSla1-D3,700
same,SPOT peptide array binding signal intensity,ScAbp1,188
same,SPOT peptide array binding signal intensity,ScBbc1,90.2
same,SPOT peptide array binding signal intensity,ScBem1-D1,142
same,SPOT peptide array binding signal intensity,ScBzz1-D1,39.5
same,SPOT peptide array binding signal intensity,ScBzz1-D2,238
same,SPOT peptide array binding signal intensity,ScCyk3,81.5
same,SPOT peptide array binding signal intensity,ScFus1,1530
same,SPOT peptide array binding signal intensity,ScHof1,12
same,SPOT peptide array binding signal intensity,ScHse1,2920
same,SPOT peptide array binding signal intensity,ScLsb1,23.2
same,SPOT peptide array binding signal intensity,ScLsb2,14
same,SPOT peptide array binding signal intensity,ScLsb3,1400
same,SPOT peptide array binding signal intensity,ScLsb4,364
same,SPOT peptide array binding signal intensity,ScMyo3,16
same,SPOT peptide array binding signal intensity,ScMyo5,2
same,SPOT peptide array binding signal intensity,ScNbp2,1660
same,SPOT peptide array binding signal intensity,ScPex13,40
same,SPOT peptide array binding signal intensity,ScRvs167,164
same,SPOT peptide array binding signal intensity,ScSho1,1900
same,SPOT peptide array binding signal intensity,ScSla1-D1-D2,1030
same,SPOT peptide array binding signal intensity,ScSla1-D3,217
same,SPOT peptide array binding signal intensity,SpAbp1-D1,558
same,SPOT peptide array binding signal intensity,SpBbc1,38.8
same,SPOT peptide array binding signal intensity,SpBzz1-D1,224
same,SPOT peptide array binding signal intensity,SpBzz1-D2,30.5
same,SPOT peptide array binding signal intensity,SpCyk3,7
same,SPOT peptide array binding signal intensity,SpHof1,556
same,SPOT peptide array binding signal intensity,SpHof1-2,29.5
same,SPOT peptide array binding signal intensity,SpHof1-3,862
same,SPOT peptide array binding signal intensity,SpHse1,874
same,SPOT peptide array binding signal intensity,SpLsb1,21
same,SPOT peptide array binding signal intensity,SpLsb4,1330
same,SPOT peptide array binding signal intensity,SpMyo1,46.2
same,SPOT peptide array binding signal intensity,SpNbp2,1850
same,SPOT peptide array binding signal intensity,SpPex13,320
same,SPOT peptide array binding signal intensity,SpRvs167,66.2
same,SPOT peptide array binding signal intensity,SpSla1-D1-D2,15
same,SPOT peptide array binding signal intensity,SpSla1-D3,81
RTRRRPPPPPIPSTQ,SPOT peptide array binding signal intensity,AgAbp1,334
same,SPOT peptide array binding signal intensity,AgBbc1,531
same,SPOT peptide array binding signal intensity,AgBem1-D1,308
same,SPOT peptide array binding signal intensity,AgBzz1-D1,3430
same,SPOT peptide array binding signal intensity,AgBzz1-D2,1460
same,SPOT peptide array binding signal intensity,AgCyk3,2
same,SPOT peptide array binding signal intensity,AgFus1,87
same,SPOT peptide array binding signal intensity,AgHof1,256
same,SPOT peptide array binding signal intensity,AgHse1,91
same,SPOT peptide array binding signal intensity,AgLsb1,370
same,SPOT peptide array binding signal intensity,AgLsb4,136
same,SPOT peptide array binding signal intensity,AgMyo5,339
same,SPOT peptide array binding signal intensity,AgNbp2,2690
same,SPOT peptide array binding signal intensity,AgRvs167,99.3
same,SPOT peptide array binding signal intensity,AgSho1,27
same,SPOT peptide array binding signal intensity,AgSla1-D1-D2,23
same,SPOT peptide array binding signal intensity,AgSla1-D3,735
same,SPOT peptide array binding signal intensity,CaAbp1-D1,748
same,SPOT peptide array binding signal intensity,CaAbp1-D2,1060
same,SPOT peptide array binding signal intensity,CaBbc1,965
same,SPOT peptide array binding signal intensity,CaBem1-D1,124
same,SPOT peptide array binding signal intensity,CaBzz1-D1,7320
same,SPOT peptide array binding signal intensity,CaBzz1-D2,4870
same,SPOT peptide array binding signal intensity,CaCyk3,53.5
same,SPOT peptide array binding signal intensity,CaFus1,452
same,SPOT peptide array binding signal intensity,CaHof1,0.5
same,SPOT peptide array binding signal intensity,CaHse1,21
same,SPOT peptide array binding signal intensity,CaLsb1,1.25
same,SPOT peptide array binding signal intensity,CaLsb4,1170
same,SPOT peptide array binding signal intensity,CaMyo5,19.8
same,SPOT peptide array binding signal intensity,CaNbp2,1440
same,SPOT peptide array binding signal intensity,CaRvs167,111
same,SPOT peptide array binding signal intensity,CaRvs167-3,22.5
same,SPOT peptide array binding signal intensity,CaSho1,98
same,SPOT peptide array binding signal intensity,CaSla1-D1-D2,2100
same,SPOT peptide array binding signal intensity,CaSla1-D3,391
same,SPOT peptide array binding signal intensity,ScAbp1,114
same,SPOT peptide array binding signal intensity,ScBbc1,511
same,SPOT peptide array binding signal intensity,ScBem1-D1,13.5
same,SPOT peptide array binding signal intensity,ScBzz1-D1,1990
same,SPOT peptide array binding signal intensity,ScBzz1-D2,258
same,SPOT peptide array binding signal intensity,ScCyk3,19
same,SPOT peptide array binding signal intensity,ScFus1,40.5
same,SPOT peptide array binding signal intensity,ScHof1,2
same,SPOT peptide array binding signal intensity,ScHse1,473
same,SPOT peptide array binding signal intensity,ScLsb1,492
same,SPOT peptide array binding signal intensity,ScLsb2,559
same,SPOT peptide array binding signal intensity,ScLsb3,2080
same,SPOT peptide array binding signal intensity,ScLsb4,258
same,SPOT peptide array binding signal intensity,ScMyo3,940
same,SPOT peptide array binding signal intensity,ScMyo5,1490
same,SPOT peptide array binding signal intensity,ScNbp2,3190
same,SPOT peptide array binding signal intensity,ScPex13,318
same,SPOT peptide array binding signal intensity,ScRvs167,1430
same,SPOT peptide array binding signal intensity,ScSho1,894
same,SPOT peptide array binding signal intensity,ScSla1-D1-D2,3110
same,SPOT peptide array binding signal intensity,ScSla1-D3,883
same,SPOT peptide array binding signal intensity,SpAbp1-D1,505
same,SPOT peptide array binding signal intensity,SpBbc1,85.8
same,SPOT peptide array binding signal intensity,SpBzz1-D1,4250
